EBNA-1 inh: EBNA-1 DNA-binding inhibitors, primary screen, biochemical, fluorescence polarization; inhibition, % at 14.8 µM; 0.34% of 300,000 active; AID 1950, 2009; in the data active means inhibition above about 28%
ZTA DNA inh: counter-screen for EBNA-1 inhibitors: inhibitors of Epstein-Barr virus ZTA; P03206; ZTA-DNA binding, fluorescence polarization; inhibition, % at 11 µM; 0.15% of 320,000 active; AID 2234; in the data active means inhibition above about 33%
Target sequence (P03206 whole entry, looked up): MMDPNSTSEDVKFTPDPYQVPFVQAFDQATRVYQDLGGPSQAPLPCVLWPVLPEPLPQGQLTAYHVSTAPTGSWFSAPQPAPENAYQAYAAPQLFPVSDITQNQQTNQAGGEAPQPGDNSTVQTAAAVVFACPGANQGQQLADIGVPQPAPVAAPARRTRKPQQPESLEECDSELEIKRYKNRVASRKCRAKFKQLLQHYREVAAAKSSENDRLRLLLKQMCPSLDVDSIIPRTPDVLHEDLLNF
LYPLA1 inh: LYPLA1 inhibitors, primary screen, counter-screen for PME1 inhibitor project, biochemical, fluorescence polarization, FP-Rh probe ABPP; Acyl-protein thioesterase 1 (Homo sapiens), O75608; 0.16% of 320,000 active; recombinant LYPLA1; inhibition, % at 5.9 µM; AID 2174, 2009;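 active means inhibition above the mean of all tested compounds plus 3 SD, set per campaign, cut at about 14% in these data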;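 further: inhibitors block serine hydrolase probe labeling of LYPLA1 so polarization falls; 0% = enzyme with DMSO and 100% = wells lacking LYPLA1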
PAD4 FP inh: human PAD4 inhibitors, primary screen, biochemical, fluorescence polarization, 1536-well format; Protein-arginine deiminase type-4 (Homo sapiens), Q9UM07; recombinant PAD4, RCA probe fluorescence polarization; inhibition, % at 6.36 µM; 0.41% of 330,000 active; AID 485272, 2010;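 active means percent inhibition above a cutoff equal to the mean of all tested compounds plus 3 SD, cut at about 15% in these data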;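 further: 0% = PAD4 with RCA probe and DMSO and 100% = probe without PAD4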
LYPLA2 counter: LYPLA2 inhibitors, primary screen, counter-screen for PME1 inhibitor project, biochemical, fluorescence polarization, FP-Rh probe ABPP | Acyl-protein thioesterase 2 (Homo sapiens), O95372 | AID 2177, 2009 | inhibition, % at 5.9 µM | recombinant LYPLA2 | 0.38% of 320,000 active;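 active means inhibition above the screen-wide mean plus 3 SD, limit set per campaign, cut at about 26% in these data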;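 further: 0% = LYPLA2 with DMSO and 100% = wells lacking LYPLA2 enzyme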
Target sequence (O95372 whole entry, looked up): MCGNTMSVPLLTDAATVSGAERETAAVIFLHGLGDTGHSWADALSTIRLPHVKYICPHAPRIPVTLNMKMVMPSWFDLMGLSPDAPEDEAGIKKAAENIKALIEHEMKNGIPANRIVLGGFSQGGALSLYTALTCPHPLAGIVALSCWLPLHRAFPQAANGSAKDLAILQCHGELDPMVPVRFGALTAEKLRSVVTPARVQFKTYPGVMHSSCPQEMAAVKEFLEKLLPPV
GSTO1 counter: inhibitors of recombinant GSTO1, primary screen, counter-screen for RBBP9 inhibitor project, biochemical, fluorescence polarization | Glutathione S-transferase omega-1 (Homo sapiens), P78417 | activity-based probe fluorescence polarization | inhibition, % at 5.96 µM | 1.1% of 300,000 active;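 active means inhibition above the campaign mean inhibition plus 3 SD, cut at about 35% in these data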;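 further: 0% = GSTO1-1 with DMSO and 100% = wells lacking GSTO1-1 enzyme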
Target sequence (P78417 whole entry, looked up): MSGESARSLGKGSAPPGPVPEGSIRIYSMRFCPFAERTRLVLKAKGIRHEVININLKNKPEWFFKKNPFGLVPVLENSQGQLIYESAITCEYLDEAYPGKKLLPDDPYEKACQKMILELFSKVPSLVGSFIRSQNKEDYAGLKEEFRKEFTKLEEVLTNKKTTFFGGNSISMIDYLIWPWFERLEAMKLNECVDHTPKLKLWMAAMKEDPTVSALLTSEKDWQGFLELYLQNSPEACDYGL
EBNA-1 inh conf: EBNA-1 DNA-binding inhibitors, retest, confirmation, biochemical, fluorescence polarization, triplicate | shares compounds with EBNA-1 inh | Recombinant EBNA-1 DBD, Cy5-DNA fluorescence polarization | inhibition, % at 14.8 µM | 35% of 830 active | AID 2292, 2010;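 active means mean inhibition across replicates above a set limit taken from the earlier primary screen, cut at about 28% in these data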;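 further: plate controls were EBNA-1 protein with DMSO for no effect and wells lacking EBNA-1 for full effect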
ZTA DNA inh trip: EBV Zta DNA binding inhibitors, counter-screen for EBNA-1 inhibitor project, biochemical, fluorescence polarization, triplicate | 830 tested, under 10 active | shares compounds with EBNA-1 inh | inhibition, % at 11.1 µM | Zta-ZRE DNA binding, Cy5 fluorescence polarization;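 active means mean inhibition over triplicates above a set limit taken from the primary EBNA-1 screen, cut at about 37% in these data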;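 further: purified full length Zta protein with Cy5 labeled ZRE DNA probe; 0% = Zta with DMSO and 100% = wells lacking Zta protein; inhibitors lower polarization by freeing the labeled DNA probe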
* hit, by the source's call; . = no result shown. Compounds with a hit are over-represented: about 1.7% of the library has one in this group of screens.

SMILES	EBNA-1 inh	ZTA DNA inh	LYPLA1 inh	PAD4 FP inh	LYPLA2 counter	GSTO1 counter	EBNA-1 inh conf	ZTA DNA inh trip
Cc1ccc(NC(=O)Cn2cc(S(=O)(=O)c3ccc(F)cc3)c(=O)c3cc(F)ccc32)cc1	29.1*	-1.4	0.3	1.8	-1.3	6.6	47.2*	-0.5
Cc1ccc(NS(=O)(=O)c2cc(NC(=O)C(C)Oc3ccccc3)ccc2C)c(C)c1 (stereo not drawn)	-2.2	-16.3	-8.5	-3.7	-24.8	2.0	.	.
CCOc1ccc(CCN2C(=O)c3ccc(C(=O)O)cc3C2=O)cc1OCC	-2.5	1.9	3.1	1.1	7.0	0.7	.	.
O=C(O)c1ccc(Cn2cnc3scc(-c4ccccc4)c3c2=O)cc1	12.3	10.5	-1.1	-4.5	-3.5	-0.1	.	.
O=C(CCC(=O)c1cccs1)OCc1ccc([N+](=O)[O-])cc1	.	-15.4	1.9	2.2	15.9	.	.	.
COc1ccc(C2CC(c3cccc(Cl)c3)n3nc(N)nc3N2)cc1 (stereo not drawn)	4.7	25.2	1.5	2.3	5.5	7.2	.	.
O=C(NNC(=O)c1cccc(-n2cccc2)c1)c1ccccc1	.	9.5	-1.6	-1.1	6.3	.	.	.
Cc1nc(SCC(=O)c2ccc(F)c(F)c2)[nH]c(=O)c1Oc1ccc(F)cc1	5.7	12.6	0.3	-1.8	3.4	5.8	.	.
O=c1[nH]c(CN2CCN(S(=O)(=O)c3ccc4ccccc4c3)CC2)nc2ccccc12	83.7*	23.5	2.8	-7.4	4.7	3.3	122.4*	4.1
CC(=O)Nc1ccc(S(=O)(=O)Nc2ccc3c(c2)C(=O)OC3)cc1	7.3	-13.7	0.0	-4.1	1.5	5.5	.	.
Cc1ccc(N2CCN(C3=NC(=O)/C(=C\c4cn[nH]c4-c4ccccc4)S3)CC2)cc1	93.1*	-5.6	0.9	-4.2	3.0	-5.1	42.7*	-3.4
S=c1nc[nH]c2c1[nH]c1ccc(Cl)cc12	42.7*	11.9	0.4	0.4	-0.9	4.8	22.2	0.1
CNC(=S)NNC(=O)c1sccc1OCc1cccc(C(F)(F)F)c1	35.3*	1.2	-1.6	-5.1	5.4	7.6	65.1*	5.1
CC(=O)Nc1cccc(NC(=O)CSc2ccc(-c3ccccn3)nn2)c1	-6.1	0.7	0.3	2.1	-3.5	5.5	.	.
COc1ccccc1Nc1nnc(SCC(=O)Nc2cc(C)on2)s1	35.3*	-2.5	-1.5	-34.2	-6.0	23.1	20.9	3.9
O=C1C(=O)c2ccccc2C([O-])=C1[n+]1ccccc1	0.1	-15.0	2.8	-9.9	10.2	23.5	.	.
CSc1ccccc1NC(=O)COC(=O)c1ccccc1O	3.3	14.2	-1.9	-2.8	-0.3	3.8	.	.
O=C(CNC(=O)c1ccco1)NCC(=O)OCc1ccc(C(=O)Oc2ccc(Cl)cc2)cc1	89.1*	10.4	-4.0	2.3	1.6	4.2	9.2	5.3
Cc1ccc(-c2nc3ccccc3o2)cc1NC(=S)NC(=O)c1cccs1	35.6*	5.2	1.6	2.3	-2.5	-11.3	16.3	1.4
O=C(CNCc1ccc(F)cc1)Nc1cc(S(=O)(=O)N2CCOCC2)ccc1Cl	.	.	.	-4.5	.	.	.	.
Cc1ccc(S(=O)(=O)NCC2CCC(C(=O)NC3CCCCC3)CC2)cc1 (stereo not drawn)	48.9*	0.9	0.9	-2.2	1.3	-2.7	39.2*	3.1
CC(=O)Nc1ccc(S(=O)(=O)NCC2CCC(C(=O)NC3CCCCCC3)CC2)cc1 (stereo not drawn)	1.9	18.0	-2.8	-4.5	-0.5	-1.7	.	.
Cc1cccc(OCc2nnc(SCC(=O)Nc3cc(C)on3)n2C)c1	31.0*	-4.5	-1.4	0.3	7.2	11.2	8.3	14.3
CC1(C)CC(=O)C=C(c2cccc(O)c2)C1	.	0.4	0.6	0.1	-4.0	.	.	.
O=C(c1cccc(F)c1)N1CCN(c2cccc(Cl)c2)CC1	5.2	11.3	-1.7	-2.6	0.0	5.0	.	.
SMILES	EBNA-1 inh	ZTA DNA inh	LYPLA1 inh	PAD4 FP inh	LYPLA2 counter	GSTO1 counter	EBNA-1 inh conf	ZTA DNA inh trip
CCOC(=O)C1CCN(Cc2ccc(Cl)c(Cl)c2)CC1	45.5*	0.9	-0.2	2.0	5.7	-1.6	3.7	5.1
CCN(CC(=O)Nc1ccc(NC(C)=O)cc1)C(=O)CCCc1nc2ccccc2c(=O)[nH]1	1.1	7.1	2.9	0.1	4.2	4.4	.	.
CC(=O)c1cccc(NC(=S)N2CCN(CCN3C(=O)c4cccc5cccc(c45)C3=O)CC2)c1	33.9*	-3.4	-2.2	0.3	4.2	-11.3	19.1	-15.3
COc1ccc(C(=O)NNC(=O)CSc2nnc(COc3ccc4ccccc4c3)n2C)cc1	81.9*	-0.9	2.5	2.0	2.1	3.3	36.1*	1.0
CCOC(=O)c1oc2ccccc2c1NC(=O)c1ccc(S(=O)(=O)N2CCCC2)cc1	36.6*	-8.1	-1.1	-1.8	3.0	-1.8	46.6*	0.4
O=C1N=C(N2CCN(c3ccccc3)CC2)S/C1=C\c1cn[nH]c1-c1ccccc1	138.2*	2.3	-1.1	1.0	5.3	8.6	33.8*	3.0
CCN(CC(=O)Nc1ccccc1C(F)(F)F)C(=O)c1cc(-c2ccccc2)nn1-c1ccccc1	-2.5	6.0	-3.0	-4.0	-4.6	-0.4	.	.
O=C(CSc1cn(Cc2ccccc2)c2ccccc12)Nc1nccs1	36.3*	2.0	-3.7	-8.8	-6.4	-1.8	8.2	6.3
Cc1cc(=O)oc2cc(OC(=O)C3CCN(C(=O)c4ccc(F)cc4)CC3)ccc12	-2.4	1.8	1.2	-2.1	4.3	-1.4	.	.
COc1ccc(OC)c(-c2cc(C(=O)Nc3cc(C)on3)no2)c1	1.6	2.8	-1.2	-0.6	-6.6	2.0	.	.
O=C(NC(=S)N(CC1CCC1)CC1CCCO1)c1cccc([N+](=O)[O-])c1 (stereo not drawn)	-6.4	-11.9	-0.6	-3.4	1.3	-8.1	.	.
CCC(=O)Nc1ccc(Cl)c(NC(=S)NC(=O)c2ccco2)c1	8.4	0.1	-2.5	-6.7	-2.3	0.9	.	.
O=C(COC(=O)c1cc(Cl)ccc1Cl)Nc1ccc2[nH]c(=O)[nH]c2c1	85.3*	-7.4	-4.2	-4.4	-3.5	-9.3	28.4*	2.7
